# Most compounds without a hit are left out; they make up all but 1.6% or so of the library.
# SIRT5 block: inhibitors of human sirtuin-5 desuccinylase. Purified SirT5, succinyl-peptide AMC, trypsin-coupled fluorescence. Q9NXA8. inhibition, % at 15 µM. 330,000 tested, 1.1% active; in the data active = inhibition above about 15%
# SUMO HTRF inh: blocks human SUMOylation mediated by UBC9; HTRF SUMOylation assay, SAE1/SAE2 + UBC9, in vitro; inhibition, % at 35 µM; P63279; 290,000 tested, 0.36% active; in the data active = inhibition above about 50%, passing the limit was not always enough
# Target sequence (P63279 whole entry, looked up): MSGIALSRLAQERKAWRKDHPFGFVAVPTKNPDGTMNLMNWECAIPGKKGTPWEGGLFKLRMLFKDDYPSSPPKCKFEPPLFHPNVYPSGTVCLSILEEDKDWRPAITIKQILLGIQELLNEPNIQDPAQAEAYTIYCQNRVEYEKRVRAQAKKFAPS
# NSD2 HMT inh: NSD2 (human) methyltransferase inhibition; O96028; NSD2 peptide methylation, AlphaScreen, 120 min; inhibition, % at 12.5 µM; 310,000 tested, 0.54% active; AID 743445; in the data active = inhibition above about 50%
# Casp6 inh: blocks human caspase-6 cleavage activity; P55212; purified caspase-6, Z-VEID-R110 cleavage fluorescence; inhibition, % at 12.5 µM; 350,000 tested, 0.53% active;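 active = mean inhibition across replicates at least about 35%, with every replicate also reaching that limit, limit read from the data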;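 also: 0% = median of neutral control wells and 100% = no fluorescence left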
# Target sequence (P55212 24-179 limits assumed): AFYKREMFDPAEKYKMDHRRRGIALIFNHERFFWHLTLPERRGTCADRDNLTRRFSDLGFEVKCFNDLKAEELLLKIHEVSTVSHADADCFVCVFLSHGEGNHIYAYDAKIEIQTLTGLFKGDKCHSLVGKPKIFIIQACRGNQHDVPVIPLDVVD
# Target sequence (P55212 194-293 limits assumed): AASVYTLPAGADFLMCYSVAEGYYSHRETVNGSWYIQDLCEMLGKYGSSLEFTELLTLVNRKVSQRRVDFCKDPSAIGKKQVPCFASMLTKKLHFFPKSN
# * marks the source's active call; other numbers are inactive results; nt = no result given.
SMILES,SIRT5 block,SUMO HTRF inh,NSD2 HMT inh,Casp6 inh
C[C@@H]1CN([C@H](C)CO)C(=O)c2cc(C#C[C@@H](C)O)cnc2O[C@H]1CN(C)Cc1cccc(C(=O)O)c1,-1.7,nt,nt,-0.8
COc1ccc(O)c(/C=N/NC(=S)Nc2cccc(S(=O)(=O)N(C)C)c2)c1,nt,-31.8,-15.4,nt
COc1cc(NCCCC(C)N)c2ncccc2c1 (stereo unspecified),nt,nt,140.7*,nt
CCCNC(=O)C1(C)CCN(C(=O)C2(c3ccc(Cl)cc3)CCCC2)C1 (stereo unspecified),nt,nt,-0.9,1.3
CCCS(=O)(=O)NC(=O)C1(C)CCN(C(=O)c2cccs2)C1 (stereo unspecified),20.2*,nt,-2.1,-2.8
O=C(/C=C/c1ccco1)Nc1sc2c(c1C(=O)O)CCC2,10.9,-7.9,10.8,60.7*
Cc1ccc(S(=O)(=O)N[C@@H]2CC[C@H](CC(=O)N3CCC(Cc4ccccc4)CC3)O[C@H]2CO)cc1,1.7,nt,nt,0.2
C[C@@H]1CN([C@@H](C)CO)S(=O)(=O)c2ccc(C3=CCCCC3)cc2O[C@H]1CN(C)S(=O)(=O)c1ccc(F)cc1,26.1*,nt,nt,-0.7
O=C(C[C@@H]1CC[C@H](NC(=O)Cc2cccnc2)[C@@H](CO)O1)Nc1ccccc1,0.4,nt,nt,-2.0
Cc1ccc(C(=O)/C=C/c2cc(C#N)n(C)c2C)cc1,21.9*,0.0,3.4,0.2
O=C(C1CC1)N1CC(=O)N2[C@H](CO)[C@@H](c3ccc(C#CCc4ccccc4)cc3)[C@@H]2C1,1.5,nt,nt,0.7
COc1ccc(NC(=O)N[C@@H]2CC[C@@H](CCn3cc(-c4ccccn4)nn3)O[C@H]2CO)cc1,2.5,nt,nt,-5.4
CC(C)C#Cc1cnc2c(c1)C(=O)N([C@@H](C)CO)C[C@@H](C)[C@H](CN(C)C(=O)c1cccc(F)c1)O2,-0.9,nt,nt,0.1
C[C@@H]1CN([C@@H](C)CO)C(=O)c2cc(NS(=O)(=O)c3ccc(Cl)cc3)ccc2O[C@@H]1CN(C)Cc1ccc(Cl)c(Cl)c1,8.1,nt,nt,nt
CC(C)N1CCC2(CC1)C(C#N)=C(N)NC(S)=C2C#N,nt,52.0*,nt,nt
c1ccc(CN2CCC(N3CCC(N4CCCCCC4)CC3)CC2)cc1,31.8*,18.7,nt,-141.5
COCC(=O)N1C[C@H](C)[C@H](OC)CN(C)C(=O)c2cc(NC(=O)C3CCC3)ccc2OC[C@@H]1C,24.3*,nt,nt,3.6
C[C@H]1CN([C@@H](C)CO)C(=O)c2cc(NS(=O)(=O)c3ccc(Cl)cc3)ccc2O[C@H]1CN(C)Cc1ccc(Cl)c(Cl)c1,22.8*,nt,nt,nt
C[C@H]1CN([C@@H](C)CO)C(=O)c2c(c3ccccc3n2C)-c2ccccc2CO[C@H]1CN(C)S(=O)(=O)c1ccc(C(F)(F)F)cc1,-0.3,nt,nt,-1.9
CC#CC#Cc1cccc(=O)o1,-12.1,19.2,1.3,53.1*
CN(C)C(=O)c1cccc(-c2ccccc2[C@H]2[C@@H](C#N)N(C(=O)C3CC3)[C@@H]2CO)c1,29.4*,nt,nt,1.6
Cc1noc(C)c1S(=O)(=O)Nc1ccc2c(c1)C(=O)N([C@H](C)CO)C[C@H](C)[C@H](CN(C)Cc1ccc(C(F)(F)F)cc1)OCCCC[C@@H](C)O2,4.5,nt,nt,3.0
N[C@@H](CO)c1nnc([C@H](Cc2ccc(O)cc2)NC(=O)C2CCNCC2)o1,28.2*,0.7,nt,-9.7
COc1ccc(S(=O)(=O)Nc2ccc3c(c2)C(=O)N([C@@H](C)CO)C[C@H](C)[C@H](CN(C)Cc2ccc(Oc4ccccc4)cc2)O3)cc1,38.5*,nt,nt,2.4
CCOC(=O)C1CCCN(Cc2cc(Br)ccc2OC)C1 (stereo unspecified),nt,19.8,nt,nt
O=C(C[C@@H]1CC[C@H]2[C@@H](COC[C@@H](O)CN2S(=O)(=O)c2cccc(Cl)c2)O1)Nc1ccc(-c2ccccc2)cc1,8.3,nt,nt,3.0
C[C@@H]1CN([C@@H](C)CO)C(=O)c2cc(NC(=O)Nc3ccc4c(c3)OCO4)ccc2O[C@@H]1CN(C)Cc1ccc(C(F)(F)F)cc1,16.7*,nt,nt,4.5

# Screens from PubChem.
